EBV LMP1 NFkB = Epstein-Barr LMP1 NF-kappaB reporter inhibition | 350,000 compounds, 0.69% hits | inhibition, % at 12.5 µM | LMP1-induced NF-kappaB luciferase reporter cells, luminescence | AID 504558; in the data active = inhibition above about 41%;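 note: 0% = neutral control wells and 100% = reference inhibitor control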
TWEAK-Fn14 inh = blocks TWEAK-Fn14 interaction in a reporter cell assay | TWEAK-stimulated Fn14 reporter cells, luciferase luminescence, 8 h | AID 1159606 | 360,000 compounds, 2% hits | inhibition, % at 10 µM; in the data active = inhibition above about 50%
TRPM1 prom inh = reduces MITF-dependent TRPM1 promoter luciferase signal; inhibition, % at 12.5 µM; AID 488899; 330,000 compounds, 0.83% hits; SK-MEL-5 TRPM1 promoter luciferase, 24 h;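 active = mean inhibition across replicates of 60% or more, whatever share of single replicates reaches that level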
Shn3 inh set2 = reduces Shn3 3'UTR luciferase signal in osteoblasts; Clone20 osteoblast Shn3 3'UTR firefly luciferase, 24 h; inhibition, % at 12.5 µM; 360,000 compounds, 0.52% hits;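 active = mean inhibition of at least 75% with every replicate also reaching 75%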;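 note: 0% = median of neutral control wells and 100% = pilot-screen positive control compound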
TROY signal inh = blocks TROY-dependent signaling in reporter cells; Q293 LMP1-TROYcd NF-kB luciferase reporter, 4 h; inhibition, % at 10 µM; 360,000 compounds, 0.98% hits; AID 1347056;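 active = compounds whose plate-normalised and pattern-corrected inhibition of the luciferase reporter signal at the single screening dose is 50% or more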
Peg3 prom inh = reduces Peg3 promoter-driven luciferase expression in HeLa | HeLa PEG-Prom luciferase reporter, luminescence, overnight | inhibition, % at 20 µM | 360,000 compounds, 1.7% hits;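 active = inhibition of at least 50% at 20 µM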
* = called active by the depositor. The list is not random: actives were taken first. Their share in the collection is about 4.1%.

For CCc1cccc(C)c1NC(=S)NCCc1c(C)[nH]c2ccc(C)cc12 the results were EBV LMP1 NFkB -3, TWEAK-Fn14 inh -8, TRPM1 prom inh 17, Shn3 inh set2 14, TROY signal inh -4 and Peg3 prom inh 51*.
For COc1ccc(C2c3[nH]c4ccccc4c3CCN2Cc2cccn2-c2ncccn2)cc1C (stereo not drawn) the results were EBV LMP1 NFkB 6, TWEAK-Fn14 inh 56*, TRPM1 prom inh 14, Shn3 inh set2 37, TROY signal inh 71* and Peg3 prom inh -78.
`Cc1ccc(CCNC(=O)CCc2nc3ccccc3[nH]2)cc1` gave EBV LMP1 NFkB 57*, TWEAK-Fn14 inh 1, TRPM1 prom inh -8, Shn3 inh set2 5, TROY signal inh 6 and Peg3 prom inh 7.
Screening CCN(Cc1ccccc1)C(=O)C(=O)c1cn(CC(=O)N2CCCC2)c2ccccc12 returned EBV LMP1 NFkB -5, TWEAK-Fn14 inh 10, TRPM1 prom inh 6, Shn3 inh set2 -2, TROY signal inh 7 and Peg3 prom inh 9.
Cc1ccc(S(=O)(=O)CCC(=O)Nc2cc(C)on2)cc1 was read as EBV LMP1 NFkB -1, TWEAK-Fn14 inh 27, Shn3 inh set2 8, TROY signal inh -16 and Peg3 prom inh 2.
For Oc1c(Cl)cc(Cl)cc1C1=NNC(c2ccc(Cl)cc2)C1 (stereo not drawn) the results were EBV LMP1 NFkB 49*, TWEAK-Fn14 inh -16, TRPM1 prom inh -3, Shn3 inh set2 -56, TROY signal inh 9 and Peg3 prom inh -60.
For Nc1nonc1-n1nnc(C(=O)N/N=C/c2cc(Cl)ccc2O)c1CN1CCCCCC1 the results were EBV LMP1 NFkB 13, TWEAK-Fn14 inh -32, TRPM1 prom inh 27, Shn3 inh set2 66, TROY signal inh -19 and Peg3 prom inh 54*.
Screening CC1=NOC(=O)/C1=C\c1ccc(-c2cc(Cl)ccc2Cl)o1 returned EBV LMP1 NFkB 14, TWEAK-Fn14 inh 101*, TRPM1 prom inh 99*, Shn3 inh set2 94*, TROY signal inh 2 and Peg3 prom inh 101*.
`CCCc1cc(=O)oc2cc(C)cc(OCC(=O)Nc3ccccn3)c12` gave EBV LMP1 NFkB -16, TWEAK-Fn14 inh 2, TRPM1 prom inh -10, Shn3 inh set2 -5, TROY signal inh -10 and Peg3 prom inh 15.
`Cc1ccc(C(=O)Nc2nnc(-c3ccc(C(C)(C)C)cc3)s2)cc1` gave EBV LMP1 NFkB 57*, TWEAK-Fn14 inh -23, TRPM1 prom inh -11, Shn3 inh set2 -18, TROY signal inh -37 and Peg3 prom inh -26.
Screening CCCNC(=O)N1CCN(S(=O)(=O)c2ccc(C)c(C)c2)CC1 returned EBV LMP1 NFkB 47*, TWEAK-Fn14 inh -5, TRPM1 prom inh -6, Shn3 inh set2 -8, TROY signal inh 17 and Peg3 prom inh 9.
Cn1cccc1Cc1nnc(SCC(=O)N2CCCc3ccccc32)n1-c1ccc(F)cc1 was read as EBV LMP1 NFkB 4, TWEAK-Fn14 inh 35, TRPM1 prom inh 2, Shn3 inh set2 10, TROY signal inh 0 and Peg3 prom inh 5.
C=C1C(=O)[C@@]23[C@H](O)C[C@@H]4C(C)(C)CC[C@H](O)[C@@]4(C)[C@@H]2CC[C@@H]1[C@H]3O was read as EBV LMP1 NFkB 94*, TWEAK-Fn14 inh 95*, TRPM1 prom inh 93*, Shn3 inh set2 98*, TROY signal inh 28 and Peg3 prom inh 102*.
`CCCn1c(O)c(N=NC(=O)c2cccnc2)c2cc(Br)ccc21` gave EBV LMP1 NFkB -16, TWEAK-Fn14 inh 0, TRPM1 prom inh 1, Shn3 inh set2 14, TROY signal inh -13 and Peg3 prom inh 29.
For COc1ccc(S(=O)(=O)N2CCN(c3cc(-c4ccccc4)nc4ncnn34)CC2)cc1 the results were EBV LMP1 NFkB -13, TWEAK-Fn14 inh 25, TRPM1 prom inh 20, Shn3 inh set2 87*, TROY signal inh 17 and Peg3 prom inh 32.
`Cc1cc(=O)oc2c(C)c(OCC(=O)NCCCN3CCOCC3)ccc12` gave EBV LMP1 NFkB 1, TWEAK-Fn14 inh 4, TRPM1 prom inh -2, Shn3 inh set2 -4, TROY signal inh -9 and Peg3 prom inh 3.
`COc1ccccc1C(=O)NC(=S)Nc1ccc(N2CCOCC2)c(Cl)c1` gave EBV LMP1 NFkB 6, TWEAK-Fn14 inh -9, TRPM1 prom inh -12, Shn3 inh set2 -1, TROY signal inh 52* and Peg3 prom inh -37.
`CC(C)(C)c1ccc(N2C(=O)CSC2c2cccnc2)cc1` (stereo not drawn) gave EBV LMP1 NFkB 2, TWEAK-Fn14 inh 4, TRPM1 prom inh 6, Shn3 inh set2 1, TROY signal inh 2 and Peg3 prom inh 20.
Screening Cc1ccc(C(=O)Nc2cccc([N+](=O)[O-])c2)cc1S(=O)(=O)Nc1ccc(C(=O)O)cc1 returned EBV LMP1 NFkB -1, TWEAK-Fn14 inh 1, TRPM1 prom inh 6, Shn3 inh set2 -11, TROY signal inh 9 and Peg3 prom inh 0.
`CCCCCCCCCCCCCCCC[N+](C)(C)CCl` gave EBV LMP1 NFkB 0, TWEAK-Fn14 inh -27, TRPM1 prom inh -3, Shn3 inh set2 83, TROY signal inh 3 and Peg3 prom inh 100*.
Screening O=C1c2cccnc2C(=O)N1Cc1ccc(F)cc1S(=O)(=O)NCc1ccco1 returned EBV LMP1 NFkB 72*, TWEAK-Fn14 inh 28, TRPM1 prom inh 3, Shn3 inh set2 12, TROY signal inh -17 and Peg3 prom inh 13.
Screening CCN(CC)c1ccc(/C=C2\C(=O)N(c3nnc(C)c(=O)[nH]3)N=C2C)cc1 returned EBV LMP1 NFkB 7, TWEAK-Fn14 inh 75*, TRPM1 prom inh 2, Shn3 inh set2 2, TROY signal inh -20 and Peg3 prom inh 13.
`C=CCN(CC=C)C(=S)NC(=O)/C=C/c1ccc(C)cc1` gave EBV LMP1 NFkB -1, TWEAK-Fn14 inh 63*, TRPM1 prom inh 11, Shn3 inh set2 -6, TROY signal inh 6 and Peg3 prom inh -9.
`Cn1nnnc1Sc1ncnc2scc(-c3ccc(C#N)cc3)c12` gave EBV LMP1 NFkB 57*, TWEAK-Fn14 inh 83*, TRPM1 prom inh 92*, Shn3 inh set2 80, TROY signal inh 46 and Peg3 prom inh 103*.
Screening COc1ccc(-c2sc(Nc3ccccc3)n[n+]2-c2ccccc2)cc1Br returned EBV LMP1 NFkB 4, TWEAK-Fn14 inh -11, TRPM1 prom inh -4, Shn3 inh set2 10, TROY signal inh 11 and Peg3 prom inh -10.
`COc1cc(-c2noc(C)c2-c2ccc3[nH]ccc3c2)cc(OC)c1OC` gave EBV LMP1 NFkB -3, TWEAK-Fn14 inh 56*, TRPM1 prom inh 32, Shn3 inh set2 10, TROY signal inh 12 and Peg3 prom inh -24.
`COc1ccccc1Sc1nc(-c2ccccn2)ncc1OC` gave EBV LMP1 NFkB 9, TWEAK-Fn14 inh -23, TRPM1 prom inh 34, Shn3 inh set2 26, TROY signal inh 4 and Peg3 prom inh -5.

Bioassay records: PubChem, several laboratories
